Experimental data: PubChem BioAssay
For some assays here: Measured potencies and affinities stand elsewhere. Calls of active or inactive are those of the source. Unless noted, how the calls were made is not given here.

Legend:
[1] = antimalarial activity against Dd2 strain (AID 2302;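 active means growth inhibition above 50% at the single 2 µM test dose, taken to imply half-maximal potency below 2 µM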;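 further: 0% = DMSO untreated growth and 100% = chloroquine plus artemisinin killed control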); settings: P. falciparum Dd2 in RBCs, LDH growth readout, 72 h; at 2 µM; hits give high values
[2] = HepG2 cytotoxicity, primary screen, cytotoxicity control for P. falciparum antimalarial project, cell-based, ATP luminescence (AID 2303;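 active means inhibition above 50%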;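 further: 0% = DMSO wells and 100% = digitonin-killed cells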); settings: HepG2 viability, 24-48 h, at 10 µM, hits give high values
[3] = target: L-lactate dehydrogenase (Plasmodium falciparum (isolate CDC / Honduras)) (UniProt Q27743); assay: PfLDH activity inhibition – cell lysate, 3D7 strain, counter-screen for P. falciparum growth inhibition project (AID 2304);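 further: 0% = vehicle and 100% = reference inhibitor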; settings: P. falciparum 3D7 crude extract, LDH APAD/NBT absorbance; at 2 µM; hits give high values
Chain of L-lactate dehydrogenase (Plasmodium falciparum (isolate CDC / Honduras)) (Q27743 whole entry, looked up): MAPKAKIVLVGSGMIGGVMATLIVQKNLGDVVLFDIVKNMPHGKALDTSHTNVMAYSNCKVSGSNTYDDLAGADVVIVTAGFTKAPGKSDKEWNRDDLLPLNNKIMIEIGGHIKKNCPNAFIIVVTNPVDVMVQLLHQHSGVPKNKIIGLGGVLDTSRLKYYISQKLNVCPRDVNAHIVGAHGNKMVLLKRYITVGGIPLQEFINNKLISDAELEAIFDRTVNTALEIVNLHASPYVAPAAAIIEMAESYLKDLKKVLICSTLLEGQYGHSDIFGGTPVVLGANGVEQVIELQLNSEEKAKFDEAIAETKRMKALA

[4] = inhibition of 3D7 malaria parasite growth – strain 3D7 (AID 2306);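 further: 0% = DMSO wells and 100% = chloroquine plus artemisinin control wells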; settings: P. falciparum 3D7 erythrocytic growth, LDH absorbance, 72 h; at 2 µM; hits give high values
[5] = target: Calcium-dependent protein kinase 1 (Plasmodium falciparum (isolate 3D7)) (UniProt P62344); assay: PfCDPK1 kinase inhibitors, biochemical, TCAMS library (AID 1159585; cut-off not given, nearly all actives have IC50 up to about 0.98 µM;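 further: inhibitors leave more ATP so luminescence rises with inhibition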); settings: recombinant PfCDPK1, Kinase-Glo ATP depletion luminescence
Chain of Calcium-dependent protein kinase 1 (Plasmodium falciparum (isolate 3D7)) (P62344 whole entry, looked up): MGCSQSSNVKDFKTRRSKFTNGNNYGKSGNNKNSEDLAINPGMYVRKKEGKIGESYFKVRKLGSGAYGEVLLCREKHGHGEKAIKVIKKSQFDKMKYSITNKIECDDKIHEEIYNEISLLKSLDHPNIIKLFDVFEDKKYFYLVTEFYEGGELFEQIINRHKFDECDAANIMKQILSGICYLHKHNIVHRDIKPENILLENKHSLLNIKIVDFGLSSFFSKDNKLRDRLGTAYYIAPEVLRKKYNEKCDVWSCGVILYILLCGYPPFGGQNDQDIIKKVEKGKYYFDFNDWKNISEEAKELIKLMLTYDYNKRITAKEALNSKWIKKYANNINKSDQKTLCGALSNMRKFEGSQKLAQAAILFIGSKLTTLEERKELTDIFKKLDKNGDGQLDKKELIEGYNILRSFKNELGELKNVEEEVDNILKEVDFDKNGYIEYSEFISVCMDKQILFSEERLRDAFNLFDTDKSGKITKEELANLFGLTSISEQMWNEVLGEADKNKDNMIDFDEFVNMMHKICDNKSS

[6] = target: Plasmodium falciparum protein kinase 6 (PK6, PF3D7_1337100) (UniProt Q8IDW1); assay: PfPK6 kinase inhibitors, biochemical, TCAMS library (AID 1159586); settings: recombinant PfPK6, Kinase-Glo ATP depletion luminescence
Chain of Plasmodium falciparum protein kinase 6 (PK6, PF3D7_1337100) (Q8IDW1 1-305): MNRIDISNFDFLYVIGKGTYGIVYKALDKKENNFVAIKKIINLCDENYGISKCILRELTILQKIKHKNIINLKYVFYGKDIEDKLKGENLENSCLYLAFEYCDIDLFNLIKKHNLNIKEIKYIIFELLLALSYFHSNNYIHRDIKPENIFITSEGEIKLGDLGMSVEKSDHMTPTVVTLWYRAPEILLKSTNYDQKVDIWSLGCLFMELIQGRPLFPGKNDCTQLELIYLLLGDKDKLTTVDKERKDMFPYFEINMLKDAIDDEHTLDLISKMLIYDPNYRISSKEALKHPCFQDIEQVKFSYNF

[7] = target: Protein kinase 7 (PK7), Plasmodium falciparum 3D7 (PF3D7_0213400) (UniProt Q7YTF7); assay: inhibition of Plasmodium PK7 catalytic activity – biochemical, TCAMS antimalarial set, Kinase-Glo luminescence (AID 1159587); settings: recombinant PfPK7, Kinase-Glo ATP depletion luminescence
Chain of Protein kinase 7 (PK7), Plasmodium falciparum 3D7 (PF3D7_0213400) (Q7YTF7 1-343): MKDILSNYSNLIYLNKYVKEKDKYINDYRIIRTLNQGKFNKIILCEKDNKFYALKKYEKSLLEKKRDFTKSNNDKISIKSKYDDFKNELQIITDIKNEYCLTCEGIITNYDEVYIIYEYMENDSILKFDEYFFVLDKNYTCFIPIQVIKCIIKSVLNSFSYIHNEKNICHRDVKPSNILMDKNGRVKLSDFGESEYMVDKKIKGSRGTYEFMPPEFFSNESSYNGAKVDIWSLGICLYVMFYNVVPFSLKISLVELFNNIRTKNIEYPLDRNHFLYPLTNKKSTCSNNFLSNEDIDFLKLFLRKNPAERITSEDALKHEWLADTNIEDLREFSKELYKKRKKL

[8] = target: Calcium-dependent protein kinase 4 (Plasmodium falciparum (isolate 3D7)) (UniProt Q8IBS5); assay: PfCDPK4 kinase inhibitors, biochemical, TCAMS library (AID 1159588; cut-off not given, nearly all actives have IC50 up to about 0.91 µM); settings: recombinant PfCDPK4, Kinase-Glo ATP depletion luminescence
Chain of Calcium-dependent protein kinase 4 (Plasmodium falciparum (isolate 3D7)) (Q8IBS5 whole entry, looked up): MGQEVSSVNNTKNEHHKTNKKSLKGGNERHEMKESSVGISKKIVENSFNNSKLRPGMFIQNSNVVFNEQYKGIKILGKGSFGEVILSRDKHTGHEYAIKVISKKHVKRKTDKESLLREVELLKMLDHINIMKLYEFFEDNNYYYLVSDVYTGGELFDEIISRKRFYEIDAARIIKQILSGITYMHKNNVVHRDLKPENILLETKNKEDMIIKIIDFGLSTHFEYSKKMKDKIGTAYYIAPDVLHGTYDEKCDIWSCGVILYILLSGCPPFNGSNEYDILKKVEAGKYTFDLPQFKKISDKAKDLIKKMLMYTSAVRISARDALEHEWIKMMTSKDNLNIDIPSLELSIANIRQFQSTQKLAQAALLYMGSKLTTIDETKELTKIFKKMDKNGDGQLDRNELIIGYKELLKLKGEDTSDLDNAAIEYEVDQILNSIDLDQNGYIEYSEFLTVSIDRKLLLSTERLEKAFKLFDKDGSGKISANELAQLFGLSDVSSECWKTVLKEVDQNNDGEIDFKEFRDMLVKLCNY

Clc1ccc(CNc2ccnc(NCc3ccc4c(c3)OCCCO4)n2)c(Cl)c1
inactive: growth inhibition [1] 20% | inhibition [3] -2% | outcome [5] | outcome [6] | outcome [7] | outcome [8]
active: inhibition [2] 50% | growth inhibition [4] 94%

O=C(Nc1cccc(Cl)c1)OC1CCCN2CCCCC12 (stereo not given)
active: growth inhibition [4] 85%
inactive: growth inhibition [1] -4% | inhibition [2] 6% | inhibition [3] 1% | outcome [5] | outcome [6] | outcome [7] | outcome [8]

O=C(Nc1ccc2c(c1)CCN2C1CCN(Cc2ccc(C(F)(F)F)cc2F)C1)c1ccco1 (stereo not given)
inactive: inhibition [2] 9% | inhibition [3] 1% | outcome [5] | outcome [6] | outcome [7] | outcome [8]
active: growth inhibition [1] 94% | growth inhibition [4] 91%

O=C(Nc1ccccc1)N(Cc1cccc(-c2cccc(CNCCc3ccccc3)c2)c1)C1CCN(Cc2ccccc2)CC1
active: growth inhibition [1] 87% | inhibition [2] 100% | growth inhibition [4] 100%
inactive: inhibition [3] 1% | outcome [5] | outcome [6] | outcome [7] | outcome [8]

C=CCn1c(=N)c(C(=O)NCc2ccc(F)cc2)cc2c(=O)n3cccc(C)c3nc21
inactive: growth inhibition [1] 11% | inhibition [2] 16% | inhibition [3] -2% | outcome [5] | outcome [6] | outcome [7] | outcome [8]
active: growth inhibition [4] 92%

O=C(N[C@@H](CC1CCCCC1)C(=O)NCc1cccc(C(F)(F)F)c1)c1ccc(O)c(-c2ccc(Cl)c(Cl)c2)c1
inactive: inhibition [2] -5% | inhibition [3] 5% | outcome [5] | outcome [6] | outcome [7] | outcome [8]
active: growth inhibition [1] 100% | growth inhibition [4] 98%

O=C(CC(=O)C(F)(F)F)c1ccc2c(c1)OCO2
inactive: growth inhibition [1] 0% | inhibition [2] 44% | inhibition [3] 0% | outcome [5] | outcome [6] | outcome [7] | outcome [8]
active: growth inhibition [4] 96%

CCCCOP(=O)(OCCCC)C(=Cc1ccc(O)c2ccccc12)P(=O)(OCCCC)OCCCC
inactive: inhibition [2] 1% | inhibition [3] -6% | outcome [5] | outcome [6] | outcome [7] | outcome [8]
active: growth inhibition [1] 64% | growth inhibition [4] 84%

CCNc1nc(OCC(F)(F)F)nc(N(c2ccccc2)c2ccccc2)n1
inactive: inhibition [2] 5% | inhibition [3] 1% | outcome [5] | outcome [6] | outcome [7] | outcome [8]
active: growth inhibition [1] 83% | growth inhibition [4] 100%

COc1ccc(NC(=O)CSc2nc(-c3ccccc3Cl)ns2)cc1OC
inactive: inhibition [2] -1% | inhibition [3] -2% | outcome [5] | outcome [6] | outcome [7] | outcome [8]
active: growth inhibition [1] 63% | growth inhibition [4] 97%

Cc1cccc(-c2nc(Nc3ccncc3)c3cc(N(C)C)ccc3n2)n1
inactive: inhibition [2] 5% | inhibition [3] -2% | outcome [5] | outcome [6] | outcome [7] | outcome [8]
active: growth inhibition [1] 63% | growth inhibition [4] 98%

Nc1ncc(-c2ccccc2)cc1/C=C/c1cccnc1
active: growth inhibition [4] 91%
inactive: growth inhibition [1] 9% | inhibition [2] 33% | inhibition [3] -2% | outcome [5] | outcome [6] | outcome [7] | outcome [8]

O=C(Nc1ccc(CC(=O)N2CCc3cc(Cl)c(N4CCN(C/C=C/c5ccccc5)CC4)cc32)cc1)Nc1cccc([N+](=O)[O-])c1
inactive: growth inhibition [1] 27% | inhibition [2] -8% | inhibition [3] -5% | outcome [5] | outcome [6] | outcome [7] | outcome [8]
active: growth inhibition [4] 95%

N#Cc1ccc(CN2CCCN(Cc3cccc(NC(=O)c4cc5ccccc5s4)c3)CC2)cc1
inactive: growth inhibition [1] 36% | inhibition [2] 31% | inhibition [3] 0% | outcome [5] | outcome [6] | outcome [7] | outcome [8]
active: growth inhibition [4] 97%

CC1(C)N=C(N)N=C(N)N1c1cc(Cl)c(Cl)cc1Cl
active: growth inhibition [4] 95%
inactive: growth inhibition [1] -3% | inhibition [2] 11% | inhibition [3] 1% | outcome [5] | outcome [6] | outcome [7] | outcome [8]

Cn1c(Cc2ccccc2)nnc1Sc1ccc(C#N)c([N+](=O)[O-])c1
active: growth inhibition [4] 93%
inactive: growth inhibition [1] 29% | inhibition [2] -5% | inhibition [3] -5% | outcome [5] | outcome [6] | outcome [7] | outcome [8]

COCCn1ccc2c3c(N)nc(N)nc3ccc21
active: growth inhibition [4] 93%
inactive: growth inhibition [1] 29% | inhibition [2] 43% | inhibition [3] -2% | outcome [5] | outcome [6] | outcome [7] | outcome [8]

c1cc(CN2CCN(CCN3CCOCC3)CC2)cc(-c2csc(-c3nc4ccccc4[nH]3)c2)c1
inactive: inhibition [2] 27% | inhibition [3] -8% | outcome [5] | outcome [6] | outcome [7] | outcome [8]
active: growth inhibition [1] 99% | growth inhibition [4] 100%

Cc1cc(N[C@@H](Cc2ccccc2)C(=O)NCc2cccs2)nc(NCC2CCCCC2)n1
active: growth inhibition [1] 92% | growth inhibition [4] 100%
inactive: inhibition [2] -5% | inhibition [3] 0% | outcome [5] | outcome [6] | outcome [7] | outcome [8]

CC(=O)Oc1cc(OCc2ccccc2)c(OC(C)=O)c(OCc2ccccc2)c1
active: growth inhibition [1] 78% | growth inhibition [4] 94%
inactive: inhibition [2] 11% | inhibition [3] 1% | outcome [5] | outcome [6] | outcome [7] | outcome [8]

Cc1ccc(C)c(CN2CCC(CNC(=O)c3cc4ccc5cccnc5c4[nH]3)CC2)c1
active: growth inhibition [4] 95%
inactive: growth inhibition [1] 10% | inhibition [2] 25% | inhibition [3] -3% | outcome [5] | outcome [6] | outcome [7] | outcome [8]

Cc1nc2ccccc2c(=O)n1N=Cc1ccccc1[N+](=O)[O-]
inactive: growth inhibition [1] 26% | inhibition [2] -8% | inhibition [3] 3% | outcome [5] | outcome [6] | outcome [7] | outcome [8]
active: growth inhibition [4] 94%

CCCc1ccc(NC(=O)c2ccc(CN3CCCN(Cc4cccc(O)c4)CC3)cc2)cc1
inactive: inhibition [3] -1% | outcome [5] | outcome [6] | outcome [7] | outcome [8]
active: growth inhibition [1] 63% | inhibition [2] 51% | growth inhibition [4] 101%

COc1cc(NC(=O)Nc2ccc(Br)cc2C(=O)Nc2ccc(Br)cc2)cc(OC)c1OC
active: growth inhibition [1] 98% | growth inhibition [4] 99%
inactive: inhibition [2] -4% | inhibition [3] 7% | outcome [5] | outcome [6] | outcome [7] | outcome [8]

COc1ccc(CNCc2ccc(F)cc2)cc1-c1ccc(S(=O)(=O)NCCN2CCCC2)cc1
active: growth inhibition [4] 91%
inactive: growth inhibition [1] 25% | inhibition [2] 38% | inhibition [3] 0% | outcome [5] | outcome [6] | outcome [7] | outcome [8]

COc1nc2c(CCN3CC[C@@H](NCc4cc(C#N)c5c(c4)CCO5)[C@@H](O)C3)ccnc2cc1F
active: growth inhibition [4] 92%
inactive: growth inhibition [1] 35% | inhibition [2] 21% | inhibition [3] -1% | outcome [5] | outcome [6] | outcome [7] | outcome [8]

Cc1ccc(-c2cc(C(=O)Nc3ccc(S(=O)(=O)N4CCCCC4)cc3)[nH]n2)c(O)c1
active: growth inhibition [1] 92% | growth inhibition [4] 97%
inactive: inhibition [2] 6% | inhibition [3] -5% | outcome [5] | outcome [6] | outcome [7] | outcome [8]

O=C(/C=C/c1ccc(Cl)c(Cl)c1)NCCCCCN1CCCN(C(=O)Nc2cc(Cl)cc(Cl)c2)CC1
inactive: growth inhibition [1] 4% | inhibition [3] 6% | outcome [5] | outcome [6] | outcome [7] | outcome [8]
active: inhibition [2] 53% | growth inhibition [4] 96%

COc1cc(-n2c(CN3CCCC3)nc3cc(-c4ccc(Cl)cc4)sc3c2=O)ccc1OCCN1CCCC1
active: growth inhibition [1] 90% | inhibition [2] 66% | growth inhibition [4] 94%
inactive: inhibition [3] -5% | outcome [5] | outcome [6] | outcome [7] | outcome [8]

COc1ccc(CNCc2ccc(-c3ccc(-c4nc5ccccc5[nH]4)cc3)cc2)cc1
active: growth inhibition [1] 89% | inhibition [2] 63% | growth inhibition [4] 103%
inactive: inhibition [3] -4% | outcome [5] | outcome [6] | outcome [7] | outcome [8]

OCCN1CCN(Cc2ccc(-c3cccc(-c4nc5ccccc5[nH]4)c3)cc2)CC1
inactive: growth inhibition [1] 16% | inhibition [2] 32% | inhibition [3] 6% | outcome [5] | outcome [6] | outcome [7] | outcome [8]
active: growth inhibition [4] 96%

CCCCC(=O)Nc1nonc1-c1ccc(OCC)c(OCC)c1
active: growth inhibition [1] 95% | growth inhibition [4] 101%
inactive: inhibition [2] 9% | inhibition [3] -1% | outcome [5] | outcome [6] | outcome [7] | outcome [8]

Cc1cc(-c2ccc(CN3Cc4ccccc4C3)cc2)ccc1S(=O)(=O)NCCN1CCCC1
active: growth inhibition [4] 94%
inactive: growth inhibition [1] 10% | inhibition [2] 49% | inhibition [3] -4% | outcome [5] | outcome [6] | outcome [7] | outcome [8]

CCn1c(Sc2ccc([N+](=O)[O-])c(C#N)c2)nnc1-c1cccc(Cl)c1
active: growth inhibition [4] 89%
inactive: growth inhibition [1] 22% | inhibition [2] 8% | inhibition [3] 2% | outcome [5] | outcome [6] | outcome [7] | outcome [8]

Cc1[nH]c(C)c(-c2ccc(-c3ccccc3F)nc2)c(=O)c1Br
active: growth inhibition [1] 97% | growth inhibition [4] 97%
inactive: inhibition [2] 2% | inhibition [3] -3% | outcome [5] | outcome [6] | outcome [7] | outcome [8]

CS(=O)(=O)c1ccc(CCNCc2ccc(-c3ccc(CNC4Cc5ccccc5C4)cc3)nc2)cc1
active: growth inhibition [1] 80% | growth inhibition [4] 100%
inactive: inhibition [2] 18% | inhibition [3] -3% | outcome [5] | outcome [6] | outcome [7] | outcome [8]

CCc1cc(Cc2cnc(N)nc2N)cc(CC)c1OC
active: growth inhibition [4] 90%
inactive: growth inhibition [1] 12% | inhibition [2] 3% | inhibition [3] 8% | outcome [5] | outcome [6] | outcome [7] | outcome [8]

O=c1cc(NCCCN(Cc2cc3c(Cl)cc(Cl)cc3[nH]2)Cc2cc3c(Cl)cc(Cl)cc3[nH]2)[nH]c2ccccc12
inactive: inhibition [2] 23% | inhibition [3] -6% | outcome [5] | outcome [6] | outcome [7] | outcome [8]
active: growth inhibition [1] 80% | growth inhibition [4] 87%

CN1CCN(c2cc(-c3cccc(C(F)(F)F)c3)nc(-c3ccncc3)n2)CC1
active: growth inhibition [1] 98% | growth inhibition [4] 102%
inactive: inhibition [2] 38% | inhibition [3] 1% | outcome [5] | outcome [6] | outcome [7] | outcome [8]

COc1ccc(/C=C/C(=O)NCCCCCN2CCC(c3c[nH]c4ccccc34)CC2)cc1O
inactive: growth inhibition [1] 1% | inhibition [2] 9% | inhibition [3] -5% | outcome [5] | outcome [6] | outcome [7] | outcome [8]
active: growth inhibition [4] 91%
